High-throughput results as filed in PubChem BioAssay.
Sampled rows, rich in hits. Any-hit rate of the full collection: about 3.2%.
aDG glyco act – increases alpha dystroglycan glycosylation; AID 624168; activation, % at 10 µM; Pro5-aDG cells, alpha-DG glycosylation AlphaScreen (IIH6); 0% Pro5, 100% B10-LARGE cell signal; 360,000 compounds, 0.22% hits;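 active = activation of at least 8% versus controls, or a plate z-score of at least 8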;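 also: Pro5 are CHO cells carrying HIG-tagged alpha-DG that lacks glycosylation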
H9c2 protect – myocardial damage modulation in H9c2 cells; 360,000 compounds, 0.63% hits; protection from H2O2 cell death, % at 20 µM; H9c2 cardiomyocytes, H2O2 injury protection, ATPLite, 2 h;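 active = compounds giving at least 50% protection of heart cells from peroxide-induced death in the single-dose screen, raw or plate-pattern-corrected value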
CRFR2-BP ag – CRF-BP/CRF-R2 complex agonism. HEK293 CRF-R2/CRF-BP, calcium dye fluorescence (FLIPR); percent of saturating CRF peptide response. activation, % at 13.2 µM. 350,000 compounds, 0.46% hits. AID 588473;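 active = activation of at least 50%, plus an integration ratio under a set limit after plate pattern correction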
PfGluPho inh – PfG6PD (Plasmodium falciparum) enzyme inhibition. 350,000 compounds, 0.78% hits. PfGluPho enzyme, NADPH resazurin-diaphorase fluorescence. inhibition, % at 20 µM. AID 504690;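 active = inhibition reaching at least a set limit at 20 µM in the primary screen, cut at about 59% in these data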
FAS TE block – inhibitors of human fatty acid synthase thioesterase domain; AID 602261; recombinant FAS-TE, OMFH fluorogenic substrate, fluorescence endpoint; 360,000 compounds, 0.67% hits; P49327; inhibition, % at 15 µM;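 active = compounds whose normalised, plate-corrected inhibition of enzyme fluorescence in the single-dose primary screen is 50% or more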
CRFR2-BP antag – CRF-BP/CRF-R2 complex antagonism | HEK293 CRF-R2/CRF-BP, CRF-induced calcium fluorescence | inhibition, % at 11.8 µM | 350,000 compounds, 0.59% hits;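 active = inhibition of the ligand-induced calcium signal above about 50% at the single tested concentration, limit read from the data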
PfG6PD confirm – confirmation of Plasmodium falciparum G6PD inhibitors; shares compounds with PfGluPho inh; inhibition, % at 20 µM; recombinant PfGluPho, NADPH-diaphorase-resazurin fluorescence; 2,400 compounds, 34% hits;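 active = inhibition of at least 50% at 20 µM in any single replicate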
Diaph ctr 10uM – diaphorase inhibition or oxidation at 10 uM NADPH; shares compounds with PfGluPho inh; diaphorase-coupled resazurin reduction, fluorescence, NADPH 10 uM; inhibition, % at 20 µM; 820 compounds, 39% hits; AID 504862;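 active = average inhibition reaching 50% or more with the compound at 20 µM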;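 also: resorufin red fluorescence formed as diaphorase reduces resazurin using NADPH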
Diaphorase 30uM – diaphorase inhibition or oxidation at 30 uM NADPH; shares compounds with PfGluPho inh; AID 504863; 820 compounds, 29% hits; inhibition, % at 20 µM; Diaphorase/resazurin coupled assay, resorufin fluorescence;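 active = inhibition averaging 50% or more, tested at 20 µM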
FAS-TE conf – FAS thioesterase (human) inhibition, confirmation; AID 624325; shares compounds with FAS TE block; 2,300 compounds, 45% hits; recombinant FAS-TE, OMFH fluorogenic substrate, fluorescence; inhibition, % at 15 µM;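 active = compounds inhibiting the enzyme by at least 50% at 15 µM in any one of the replicates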
Large screens that a line does not name were inactive (follow-up assays come after a bar, where shown).

Oc1ccc(O)c2c1C1(Cl)C(Cl)=C(Cl)C2(Cl)C1(Cl)Cl	PfGluPho inh 73.3, FAS TE block 51.4 | PfG6PD confirm inactive | FAS-TE conf 50.3
O=C(C1CC(c2ccc(F)cc2)=NO1)N1CCC2(CC1)OCCO2 (configuration not stated)	none
O=C1NC(=O)N(c2ccc3c(c2)OCO3)C(=O)/C1=C/c1cccs1	PfGluPho inh 67.2 | PfG6PD confirm inactive
C/C(=N\N1CCCCC1c1cccnc1)c1c(O)n(C2CCCCC2)c(=S)[nH]c1=O (configuration not stated)	FAS TE block 69.8 | FAS-TE conf inactive
O=c1[nH]c(=O)n(Cc2ccco2)c(O)c1C=NC1CCN(Cc2ccccc2)CC1	none
O=[N+]([O-])c1cccc(CN2CC=C(c3ccc(F)cc3)CC2)c1	FAS TE block 56.9 | FAS-TE conf 52.6
COc1ccc(-n2nnnc2C(c2cccs2)N2CCC3(CC2)C(=O)NCN3c2ccccc2)cc1 (configuration not stated)	none (no result: CRFR2-BP ag, PfGluPho inh, CRFR2-BP antag)
CCC(c1nnnn1-c1ccc2c(c1)OCCO2)N1CCC2(CC1)C(=O)NCN2c1ccccc1 (configuration not stated)	none (no result: CRFR2-BP ag, PfGluPho inh, CRFR2-BP antag)
Brc1ccc2c(c1)-n1nncc1CN(CC1CCCCC1)C2	none (no result: CRFR2-BP ag, PfGluPho inh, CRFR2-BP antag)
CCCCn1c(O)c(/C(CC)=N/N2CCCCC2c2cccnc2)c(=O)[nH]c1=S (configuration not stated)	none
C[C@H](N)CN1CCc2ccc(Br)cc21	none
Nc1ccc2c3c(cccc13)-c1ccccc1-2	CRFR2-BP ag 196.8, PfGluPho inh 79.5 | PfG6PD confirm 81.7 | Diaph ctr 10uM inactive | Diaphorase 30uM inactive
COc1ccc(OC)c(N2C(=O)/C(=C/c3ccco3)C(=O)NC2=S)c1	none (no result: aDG glyco act, H9c2 protect, FAS TE block)
COc1ccc(OC)c(N2C(=O)NC(=O)/C(=C/c3ccc([N+](=O)[O-])s3)C2=O)c1	PfGluPho inh 62.4 | PfG6PD confirm inactive
O=C(C1CC(c2ccc(Cl)c(Cl)c2)=NO1)N1CCC2(CC1)OCCO2 (configuration not stated)	FAS TE block 56.7 | FAS-TE conf 65.6
CC(C)C[C@H]1COc2cc(N3CCN(C)CC3)ccc2S(=O)(=O)N1	none (no result: H9c2 protect, CRFR2-BP ag, PfGluPho inh, CRFR2-BP antag)
O=C1NCN(c2ccccc2)C12CCN(C(c1cccc3ccccc13)c1nnnn1C1CCCC1)CC2 (configuration not stated)	FAS TE block 76.8 (no result: CRFR2-BP ag, PfGluPho inh, CRFR2-BP antag) | FAS-TE conf inactive
O=C1CCC2(O)C3Cc4ccc(O)c5c4C2(CCN3Cc2ccoc2)C1O5 (configuration not stated)	none
COc1ccc(C(c2nnnn2-c2ccc3c(c2)OCCO3)N2CCC3(CC2)C(=O)NCN3c2ccccc2)cc1 (configuration not stated)	FAS TE block 62.8 (no result: CRFR2-BP ag, PfGluPho inh, CRFR2-BP antag) | FAS-TE conf inactive
COC(=O)C1=C(C(=O)OC)SC2(S1)C(C(=O)OC)=C(C(=O)OC)Sc1c2ssc1=O	PfGluPho inh 86.4 | PfG6PD confirm 60.3 | Diaph ctr 10uM inactive | Diaphorase 30uM inactive
O=c1c2ccccc2nc(CNCc2ccco2)n1-c1ccc(F)cc1	none
CCn1c(C)c(C(=O)Nc2ccc(OC)cc2)c2cc(OC)ccc21	PfGluPho inh 66.3 | PfG6PD confirm inactive
O=C1NCN(c2ccccc2)C12CCN(C(CCc1ccccc1)c1nnnn1-c1ccc3c(c1)OCCO3)CC2 (configuration not stated)	FAS TE block 64.7 (no result: CRFR2-BP ag, PfGluPho inh, CRFR2-BP antag) | FAS-TE conf inactive
C[C@H](CO)N1C[C@H](C)[C@@H](CN(C)C(=O)Oc2ccc3ccccc3c2)OCc2cnnn2CCCC1=O	none
